# A selection: hits, their analogues and other compounds. The true share with any hit is near 13%.
# Pf growth 96h = P. falciparum growth inhibition at 96 hour, primary screen for plastid delayed-death inhibitors | P. falciparum luciferase reporter growth, 96 h | Potency, µM (highest dose often 28.7 µM), for the others: top-dose activity change, negative = inhibition, usual class: inhibitors | 320,000 compounds, 6.9% hits; note: potency is the fitted concentration of half-maximal effect
#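 Infected RBCs, 2% Hct / 0.05% parasitemia final; luciferase-reporter P. falciparum; cpd 96 h, 37 C, 5% CO2; luciferase detection reagent; luminescence.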
# HCV inh = blocks hepatitis C virus | Huh7.5.1 HCVcc-Cre infection, luciferase reporter, 44 h | Potency, µM (titrated, usually from 41.8 µM), for inactives: at the highest dose activity change, negative = inhibition, hits mostly inhibitors | 340,000 compounds, 3.4% hits; note: potency is the fitted concentration of half-maximal effect
#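 A cell-based infection assay in which seeded cells (1,000 per well) receive test compound after 4 h, are inoculated with HCVcc-Cre at approximately 0.5 moi, and are incubated 44 h before luminescence detection.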
# HCMV inh = human cytomegalovirus inhibition; 410,000 compounds, 4.5% hits; activity change, negative = inhibition, % at 57.5 µM; AID 1259415; HFF cells, HCMV-luciferase reporter, 72 h; stronger effect = lower value; in the data active = activity change below about -60%; inconclusive = no clear call, values can overlap the other calls; inactive = above about -39%
#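 Inhibition of viral replication was scored as loss of reporter luminescence in HFFs infected with HCMV-luciferase (MOI 1 PFU/cell) for 72 h; compounds tested at 2 doses, normalized to buffer and Salinomycin controls.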
# Pf growth 48h = inhibits P. falciparum growth in the first generation, 48 h. 310,000 compounds, 5.9% hits. P. falciparum luciferase growth in erythrocytes, 48 h. AID 504832. Potency, µM (doses to about 28.7 µM), without a hit: at the highest dose activity change, negative = inhibition, hits mostly inhibitors; note: potency is the fitted concentration of half-maximal effect
#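 Compounds are pin-transferred into medium, infected erythrocytes (2% hematocrit, 0.1% parasitemia final) are added, and plates sit one parasite generation at 37 C in 5% CO2. Detection reagent is then added and luminescence measured.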
# * = called active by the depositor; ? = inconclusive; / = not tested or not shown; ! = not confirmed by another sample; [ ] = dose if it differs, or a comment. Unless noted, calls come from the whole dose curve; as a rule, active = well fitted inhibition curve with a large enough effect; inconclusive = small, poorly fitted or top-dose-only effect, or another doubt; inactive = no such curve, though single readings can be large or run the other way. % is set by controls: 0 for no effect and ±100 for the full control effect.
SMILES,Pf growth 96h,HCV inh,HCMV inh,Pf growth 48h
NC(c1csc(NC(=O)Nc2ccc(OC(F)(F)F)cc2)n1)C1CCCCC1 (configuration not stated),/,/,-1.6,/
CCOC(=O)c1c(NC(=O)Cc2ccccc2)sc2c1CC(C)(C)NC2(C)C,0.928µM*,?,-4.7,?
Cc1ncsc1CCOC(=O)c1ccc(N2CCOCC2)c([N+](=O)[O-])c1,-4.8%,-4.1%,-61.1*,-25.2%
CC(=O)N1CCc2c(sc(NC(=O)C3COc4ccccc4O3)c2C(N)=O)C1 (configuration not stated),11.7µM*,?,36.7,1.7%
O=C(O)c1ccccc1-c1ccc(/C=C/c2cc(C(F)(F)F)[nH]c(=O)n2)o1,15.4%,-0.3%,6.3,5.2%
CCn1nc2cc(C(=O)NCC34CC5CC(CC(C5)C3)C4)ccc2c1OC,23.1%,-22.0%,165.6,11.7µM*
O=C(CSc1nccn1Cc1ccc(F)cc1)NCc1ccc(F)cc1,/,/,3.8,/
O=C(NCc1cccs1)C1CCN(C(=O)N2CCOc3ccc(Cl)cc32)CC1,/,/,-5.0,/
NC(N)=N/N=C/c1cn(-c2ccccc2)nc1-c1cccs1,0.522µM*,?,-97.7*,2.62µM*
COc1ccc(NC(=O)CC2SC(=O)NC2=O)cc1 (configuration not stated),-9.0%,2.6%,-66.8*,7.5%
O=C(Cc1ccc(F)cc1)Nc1ccc(S(=O)(=O)N2CCCC2)cc1,?,?,?,14.9%
Cc1cc2ccccc2n1CCNC(=O)c1ccc(S(=O)(=O)N2CCOCC2)cc1,0.0%,25.1%,36.5,4.15µM*
O=C(Nc1ccc(F)cc1)c1oc2ccccc2c1NC(=O)C12CC3CC(CC(C3)C1)C2,/,/,-11.6,/
CCCCSc1nc(-c2ccc(OC)cc2)ccc1C#N,/,/,2.2,/
COC(=O)c1ccc(NC(=O)Nc2ccc(F)cc2)cc1,?,?,40.0,?
CCn1nc(C)c(NC(=O)c2ccc(Br)o2)c1C,?,17.7%,?,1.1%
COC(=O)c1cc(NC(=O)CCc2c(C)nc3cc(-c4ccccc4)nn3c2C)cc(C(=O)OC)c1,/,/,7.6,/
CN(C)C(=O)COC(=O)c1ccccc1Nc1ccc(SC(F)F)cc1,46.5%,?,-66.9*,67.2%
CCOC(=O)c1c(-c2ccccc2)oc2ccc(NS(=O)(=O)c3cc(C)c(C)cc3C)cc12,/,/,12.8,/
CCOC(=O)C1(CCOc2ccccc2)CCN(Cc2ccc3c(c2)OCCO3)CC1,3.6%,?,?,?
[O-]/C(=C(\C(=S)Nc1ccc(SC(F)F)cc1)[n+]1ccccc1)c1cc(Cl)ccc1Cl,-11.4%,?,-61.3*,-13.9%
Cc1c(NC(=O)C(=O)/C=C(/O)c2ccccc2)c(=O)n(-c2ccccc2)n1C,-0.1%,18.4%,-19.9,31.1%
CCOc1ccccc1C(=O)Nc1cc(-c2nc3cccnc3s2)ccc1C,/,/,10.8,/
O=C(CSc1nc2[nH]ncc2c(=O)n1-c1ccccc1)N1CCCCCC1,10.4µM*,/,/,-21.4%
CCOc1ccc(NS(=O)(=O)c2ccc3c4c(cccc24)C(=O)N3)cc1,/,/,-39.5,/
SMILES,Pf growth 96h,HCV inh,HCMV inh,Pf growth 48h
COc1ccc(C(=O)Nc2ccncc2)cc1[N+](=O)[O-],41.2%,-0.3%,34.8,8.28µM*
CN(N=Cc1ccc(N(C)C)cc1)C(=O)c1ccccc1N,/,/,119.0,/
CCC[C@H]1[C@H](NCc2cccs2)CC[C@@]23CCCN2C(=O)CCC[C@@H]13,/,/,6.1,/
c1cc2c3c(cccc3c1)C(N1CCCCCC1)=N2,0.8%[5.75 µM],-0.7%,79.2,-6.5%
NC(=O)C1CCN(c2nc(C3CC3)nc3c2nnn3Cc2ccccc2)CC1,?,?,-33.7,13.1µM*
CC(C)N1CCN(c2ccc(OC[C@H]3CO[C@](Cn4cncn4)(c4ccc(Cl)cc4Cl)O3)cc2)CC1,9.28µM*,?,-98.7*,13.1µM*
CCCC(=O)C1=C(c2ccc(C)cc2)N(C(=O)CCC)n2cnnc2S1,/,/,-94.6*,/
O=C(Nc1ccc(Cl)cc1)/C(=C/c1ccc([N+](=O)[O-])cc1)c1nc2ccccc2s1,1.47µM*,/,/,2.08µM*
CCN1c2ccccc2-c2nc3ccccc3n2C1c1ccncc1 (configuration not stated),10.4µM*,-5.7%,-34.2,5.22µM*

# Assay outcomes from PubChem.
